The text below walks through data of PubChem BioAssay AID463173 (ICCB-Longwood Screening Facility, Harvard Medical School, 2010).

The whole screen tested about 52,000 compounds, of which about 1,700 (3.3%) were called active. The sample holds actives, similar compounds and a random draw of the others, so the mix is not that of the screen. A number with no mark means an inactive call. No stated cut-off is given here; in the data, active means survival mostly below about 52% (no sharp cut-off); inactive means mostly above about 56%.

The test deals with Wild type. The experiment in a line: S. aureus survival, RN4220 and DeltatarO strains – OD600, teichoic acid synthesis inhibitors, primary screen (AID 463173). Conditions: S. aureus RN4220 wild type/DeltatarO growth, OD600, 18 h, hits give low values, screened at 18.75 µg/mL (by protocol).
Take `CCOCCc1nn2c(=O)cc(COC(=O)c3ccc4c(c3)OCO4)nc2s1`: the survival was 133%.
The same measure for `CCOc1ccc(NC(=O)Cn2nnc(C(=O)NCc3cccs3)c2N)cc1`: 97%.
With `Cc1nn2c(=O)cc(COC(=O)Cc3ccccc3)nc2s1`, the survival was 80%.
The figure for `CCOc1ccc(-c2c(C)nn3c(C)c(C(=O)Nc4cc(C)cc(C)c4)cnc23)cc1OCC` is 133%; for `COc1ccc(N(C)C(=O)c2cc3c(s2)-c2c(C)cccc2OC3)c(OC)c1` it is 12% (active); for `Cc1c(C(=O)N(C)C)sc2c1c(=O)n(-c1ccccc1C(F)(F)F)c(=O)n2Cc1ccccc1C#N` it is 66%.
Take `CC1(C)C(=O)NC(=O)N1CN1C(=O)NC(=O)C1(C)C`: the survival is 111%.
The figure for `CCOc1ccc(-n2c(=O)c3c(C)c(C(=O)N(C)C)sc3n(CC(=O)Nc3c(C)cc(C)cc3C)c2=O)cc1` is 68%.
The figure for `Cc1ccc(C)c(CSc2nc3ccncc3n2Cc2nc(-c3ccccc3Cl)oc2C)c1` is 61%.
The same measure for `O=C1NC(NS(=O)(=O)c2ccccc2)(C(F)(F)F)C(=O)N1c1ccc(F)cc1` (centres undefined): 76%; for `Cc1ccc(CCNC(=O)c2cc3c(=O)n(C)c4ccccc4c3n2C)cc1`: 80%; for `CCN(CC)C(=O)c1sc2c(c1C)c(=O)n(-c1ccc(Cl)c(Cl)c1)c(=O)n2Cc1cc(=O)n2c(C)cccc2n1`: 0% (active).
As for `Cc1cc(C)cc(-n2c(SCC(=O)N3CCCCC3)nc3c([nH]c4ccccc43)c2=O)c1`, the survival is 78%.
For the compound `Cc1nc2nc(NC(=O)CC(C)C)[nH]n2c(=O)c1Cc1ccccc1`, the survival was 110%.
The figure for `Cc1ccc(-c2nc(S(=O)(=O)c3ccc(C)cc3)c(N3CCN(c4ccccc4)CC3)o2)cc1` is 104%.
Consider `COc1cccc(-c2nc(CS(=O)(=O)CC(=O)NCCc3ccc(OC)cc3OC)c(C)o2)c1`, for which the survival was 83%.
Take `Cc1ccc(-n2c(SCCC(C)C)nc3sc4c(c3c2=O)CC(C)(C)OC4)cc1`: the survival was 76%.
The same measure for `Cc1cc(C)cc(OCCCn2c(CCNC(=O)C3CCCCC3)nc3ccccc32)c1`: 27% (active); for `Nc1ncc(S(=O)(=O)Nc2ccc(OC(F)(F)F)cc2)cn1`: 63%; for `COc1ccc(-c2cc(C(=O)N3CCN(c4ccccc4)CC3)no2)cc1`: 16% (active).
The same measure for `COC(=O)c1ccc(Cl)cc1NC(=O)N(Cc1ccc(C)o1)C1CCN(C(C)=O)CC1`: 76%.
For `CCOC(=O)Cn1cnc2c(cnn2-c2ccc(C)c(C)c2)c1=O`, the survival was 72%.
The same measure for `CCC(C)NC(=O)C1CCN(S(=O)(=O)c2ccc3c(ccn3CC)c2)CC1` (centres undefined): 0% (active); for `O=C(c1ccccc1)N1CCc2cc(CNS(=O)(=O)c3ccc(Cl)s3)ccc21`: 66%.
The same measure for `Cc1cccc(-c2nnc(SCC(=O)N3CCCc4ccccc43)o2)c1`: 5% (active).
The same measure for `Cc1ccc(C)c(NC(=O)Cn2c(=O)n(CC3CCCO3)c(=O)c3ccccc32)c1` (centres undefined): 119%; for `COc1ccc(CNC(=O)CSc2nc(-c3ccc(OC)cc3)cc(C(F)(F)F)n2)cc1`: 93%; for `COc1ccc(C(=O)NCc2nnc(SCC(=O)Nc3ccccc3)n2-c2ccc(F)cc2)cc1`: 78%.
Turning to `Cc1ccc(S(=O)Cc2nc(-c3ccc(C(=O)NCc4cccc(C)c4)cc3)oc2C)cc1` (centres undefined), the survival is 99%.
The figure for `CC(C)n1c(N2CCN(Cc3ccc(Cl)cc3)CC2)nc2ccccc21` is 128%; for `Cc1cccc(Cn2nnc3c(=O)[nH]c(C4CCCN(C(=O)c5ccc(C(C)(C)C)cc5)C4)nc32)c1` (centres undefined) it is 23%; for `CCOc1ccc(-c2c(C)nn3c(C)c(C(=O)NCC(C)c4ccccc4)cnc23)cc1OCC` (centres undefined) it is 72%.
For the compound `Cc1cccc(S(=O)(=O)c2cn(Cc3ccc(F)cc3)c3cc(N4CCCCC4)c(F)cc3c2=O)c1`, the survival was -4% (active).
The same measure for `CNC(=S)N(CCN1CCOCC1)Cc1cc2cc(C)c(Cl)cc2[nH]c1=O`: 113%; for `COc1cccc(Nc2nc3ccccc3c3nncn23)c1`: 84%.
The same measure for `CCOC(=O)c1ccccc1NC(=O)Cn1c(=O)n(CCC(=O)N2CCc3ccccc3C2)c(=O)c2ccccc21`: 88%.
The same measure for `O=C(CSc1ccccc1)N1CCc2c([nH]c3ccccc23)C1c1ccc(Cl)cc1` (centres undefined): 64%; for `O=C(Nc1ccc2oc(-c3ccncc3)nc2c1)c1ccccc1Cl`: 73%.
As for `CC(Oc1ccccc1F)C(=O)N1CCC(c2nc3ccccc3o2)CC1` (centres undefined), the survival was -18% (active).
Consider `CCOC(=O)C1C(=O)N(C(=O)c2cncc(Br)c2)CC1c1ccccc1` (centres undefined), for which the survival is 112%.
Take `CCN(CC)C(=O)c1sc(NC(=O)C2c3ccccc3Oc3ccccc32)c(C(=O)OC(C)C)c1C`: the survival is 8% (active).
The figure for `Cc1ccc(/C=N/NC(=O)C2=NNC(=O)C2C)o1` (centres undefined) is 107%; for `Cc1ccc(-c2[nH]c3ccccc3c2SCCNC(=O)c2ccc(S(=O)(=O)N3CCOCC3)cc2)cc1` it is 81%; for `COc1ccc(CCNC(=O)c2ccc3c(c2)ncn3-c2ccc(C(C)C)cc2)cc1OC` it is 80%.
The same measure for `Cc1ccc2c(CC(=O)N(Cc3ccc(N(C)C)cc3)Cc3ccco3)coc2c1C`: 70%; for `O=C(Nc1ccccc1C(=O)NCc1ccccc1)c1ccco1`: 112%; for `CCCCN1C(=O)C(O)(CC(=O)c2ccc(C(C)(C)C)cc2)c2ccccc21` (centres undefined): 3% (active).
Regarding `COc1cccc2cc(-c3cn4c(n3)sc3cc(F)ccc34)c(=O)oc12`, the survival was 75%.
In the case of `COc1ccc(OC)c(-c2nc3c(C#N)c[nH]n3c2NC2CCCCC2)c1`, the survival was 102%.
The same measure for `COCc1c(Br)c(C)nc2sc3c(=O)n(-c4cccc(Br)c4)nnc3c12`: 87%.
The same measure for `COc1ccc2c(Sc3ccccc3)c(C(=O)NCc3cccc(OC)c3OC)[nH]c2c1`: 89%; for `C#CC(C)(CC)NC(=O)Cn1nnc(-c2ccc(OCc3ccccc3C)cc2)n1` (centres undefined): 143%.
The figure for `O=C(Nc1ccccc1C(F)(F)F)C1CCN(c2nnc(-n3cccc3)s2)CC1` is 113%.
As for `Cc1ccc(Nc2ncccc2C(=O)NC2CCCCC2)cc1`, the survival is 110%.
The same measure for `COc1ccc(Cl)cc1NC(=O)C(C)N1Cc2ccccc2C1=O` (centres undefined): 85%; for `COc1ccccc1CNC(=O)c1cc2c(s1)-c1ccccc1OC2`: 92%; for `Cc1ccsc1CN(C(=O)c1ccc(OCC(C)C)cc1)C1CCS(=O)(=O)C1` (centres undefined): 85%.
For the compound `COc1ccc(NS(=O)(=O)c2ccc3c(c2)[C@H]2C=CC[C@H]2[C@@H](c2ccc(C(=O)O)cc2)N3)cc1`, the survival was 68%.
As to `CC(C)Cc1ccc(S(=O)(=O)Nc2cc3c(cc2N2CCOCC2)n(C)c(=O)c(=O)n3C)cc1`, the survival is 63%.
The same measure for `Cc1ccccc1-c1nc(CN2CCCC(C(=O)NCc3ccc(Cl)cc3)C2)c(C)o1` (centres undefined): 68%.
The same measure for `COc1cc(NC(=O)C(CCS(C)(=O)=O)N2Cc3ccccc3C2=O)cc(OC)c1OC` (centres undefined): 14% (active).
For `O=C(c1ccc2c(c1)OCCO2)N(Cc1cccnc1)c1nc2c(Cl)cccc2s1`, the survival is 128%.
The figure for `Cc1ccccc1Nc1c(-c2ccc(Br)o2)nc2ccc(Cl)cn12` is 10% (active); for `O=c1c2ccccc2n(Cc2ccccc2Cl)c(=O)n1CCc1ccccc1` it is 15% (active).
The same measure for `Cc1ccccc1NC(=O)Cn1cc(S(=O)(=O)c2ccccc2)c(=O)c2ccccc21`: 105%; for `O=S(=O)(c1ccccc1)c1nc(-c2cccs2)oc1SCc1ccc(F)cc1`: 61%.
In the case of `CCOC(=O)c1cnc2c(ccc3ccccc32)c1Nc1ccccc1OC`, the survival was 69%.
For the compound `COc1ccc(CCNC(=O)CN(c2cc(C(F)(F)F)ccc2Cl)S(C)(=O)=O)cc1`, the survival is 68%.
With `COc1ccc(CNC(=O)CSc2ncc3c(n2)-c2ccc(Cl)cc2N(Cc2ccccc2)S3(=O)=O)cc1`, the survival was 22%.
The same measure for `CCOc1ccc(CNC(=O)c2cc3c(=O)n(Cc4cccs4)ccc3nc2C)cc1`: 118%; for `COc1ccc(CNc2nc(-c3ccccc3)nn2S(=O)(=O)c2ccccc2)cc1`: 4% (active).
`CC(=O)N1c2c(cc(Br)cc2S(=O)(=O)N2CCN(c3ccccc3)CC2)CC1C` (centres undefined): the survival was 98%.
For `Cc1ccc2nc(N3CCN(c4ccccc4)CC3)c3nnnn3c2c1`, the survival is 78%.
The figure for `COc1ccc(NS(=O)(=O)c2ccc3[nH]c4c(c3c2)CCCCC4)cc1` is 127%.
The same measure for `CCOC(=O)c1cc(-c2ccccc2)n(CCCC(=O)Nc2ccc(C)cc2Cl)c1C`: 91%; for `Cc1ccc2nc(N3CCN(c4ccccc4F)CC3)c3nnnn3c2c1`: 76%.
On to `OC(c1ccccc1)c1nc2ccccc2n1Cc1c(F)cccc1Cl` (centres undefined), for which the survival was 82%.
The same measure for `Brc1ccc2nc(SCCOc3ccccc3)[nH]c2c1`: 0% (active).
For `CC(C)(C)c1cn2ccc3ccccc3c2n1`, the survival was 113%.
The figure for `O=C(Cn1c(=O)oc2ccccc21)NCc1cccc(Cl)c1` is 78%.
Take `COc1cc(OC)c(Nc2nc3ccccc3c3nncn23)cc1Cl`: the survival is 136%.
For the compound `COc1ccc(-c2nc(SCC(=O)N3CCN(c4ccc(F)cc4)CC3)n[nH]2)cc1`, the survival was 85%.
As to `COc1cccc(OCC(=O)NC2CC(=O)N(c3cccc(OC)c3)C2)c1` (centres undefined), the survival was 124%.
The same measure for `CC(=O)c1cccc(Nc2c3c(nc4nc(-c5cccs5)nn24)CCCC3)c1`: 76%.
`Cc1ccc(-c2nnc(Nc3ccc(F)cc3)c3ccccc23)cc1S(=O)(=O)NC(C)C`: the survival was 81%.
Take `CCc1cccc(NC(=O)C(Cc2ccccc2)n2cccc2)c1` (centres undefined): the survival is 12% (active).
Consider `Cc1nn(C)c(C)c1CCNC(=O)Nc1ccccc1C(F)(F)F`, for which the survival is 1% (active).
The figure for `CCN1CCN(c2ncc3c(n2)CCN(Cc2ccc(Br)s2)C3)CC1` is 60%.
As for `COc1ccc(S(=O)(=O)Nc2ccc(-c3cn4c(C)csc4n3)cc2)cc1`, the survival was 78%.
With `COc1ccc(Cl)cc1NC(=O)C1CCN(c2nnc(C)c3c(C)n(-c4ccccc4)nc23)CC1`, the survival was 66%.
For the compound `COc1ccc(C(=O)NC(c2ccc(Cl)cc2)c2cc(Cl)c3cccnc3c2O)cc1` (centres undefined), the survival was 79%.
The same measure for `CCOc1ccc(Cn2c(CNS(=O)(=O)c3ccc([N+](=O)[O-])cc3)nc3cccnc32)cc1`: 87%.
The same measure for `O=C(c1cccs1)c1cn(CCOc2ccc(Cl)cc2)c2ccccc12`: 80%; for `COc1ccc(-n2c(=O)c3ccccc3n(Cc3cccc(C)c3)c2=O)cc1`: 75%.
